This note sets out measurements from PubChem BioAssay (EPA / NIEHS).

As usually defined, the AC50 is the concentration giving half of the maximal activity seen.

Some compounds were tested as several samples or in several runs, with calls that do not always agree. Activity calls are given as the source filed them. The calls were made as follows: active = hit-call score of the fitted dose curve at least 0.9, where 1 is the maximum; inactive = score below 0.9.

Read-out in the first assay: solute carrier (SLCO1B1), SLCO1B1 (gene 10599)
Nature of the assay: LTEA_HepaRG_SLCO1B1: Life Technologies and Expression Analysis (LTEA) Assay for solute carrier (SLCO1B1) using HepaRG (AID 2283530). The settings on record: mRNA level, 48 h; actives raise or lower the signal. A digest of the protocol: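 SLCO1B1 transcript levels were quantified by TaqMan qRT-PCR using three housekeeping genes for normalization. This followed 48 h chemical exposure (100 uM top, half-log, 8 points, 0.5% DMSO) of HepaRG liver cells, with gain or loss fitted relative to DMSO.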
For the compound `CC/C(=C(\c1ccccc1)c1ccc(OCCN(C)C)cc1)c1ccccc1`, the AC50 was 45.8 µM (active) and the call was inactive.

For `O=C(c1ccc(OCCN2CCCCC2)cc1)c1c(-c2ccc(O)cc2)sc2cc(O)ccc12`, the AC50 is 68.7 µM (active).

Turning to `CCCCOCCOCCO`, the outcome was inactive.

For `C#C[C@]1(O)CC[C@H]2[C@@H]3CCc4cc(O)ccc4[C@H]3CC[C@@]21C`, the call was inactive.

`C[C@]12CC[C@@H]3c4ccc(O)cc4CC[C@H]3[C@@H]1CC[C@@H]2O`: the call was inactive.

Consider `COC(=O)c1ccc(C(=O)OC)cc1`, for which the outcome was inactive.

`C=C(C)C(N)=O`: the result was inactive.

Read-out in another assay: sulfotransferase 2A1 (SULT2A1), SULT2A1 (gene 6822)
The assay is described as follows: LTEA_HepaRG_SULT2A1: Life Technologies and Expression Analysis (LTEA) Assay for sulfotransferase 2A1 (SULT2A1) using HepaRG (AID 2283531). To be noted: mRNA level, 48 h; actives raise or lower the signal. A digest of the protocol:
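Expression change of SULT2A1, by qRT-PCR with three housekeeping-gene normalization, was scored bidirectionally versus DMSO. Cells: differentiated HepaRG, dosed in duplicate for 48 h across 8 points, highest 100 µM, half-log dilution, 0.5% DMSO.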
As for `CC/C(=C(\c1ccccc1)c1ccc(OCCN(C)C)cc1)c1ccccc1`, the concentration at half-maximal activity (AC50) was 74.6 µM (active) and the outcome was inactive.

Take `O=C(c1ccc(OCCN2CCCCC2)cc1)c1c(-c2ccc(O)cc2)sc2cc(O)ccc12`: the AC50 is 50 µM (active).

In the case of `CCCCOCCOCCO`, the outcome was inactive.

For the compound `C#C[C@]1(O)CC[C@H]2[C@@H]3CCc4cc(O)ccc4[C@H]3CC[C@@]21C`, the result was inactive.

With `C[C@]12CC[C@@H]3c4ccc(O)cc4CC[C@H]3[C@@H]1CC[C@@H]2O`, the half-maximal activity concentration (AC50) was 50 µM (active).

With `COC(=O)c1ccc(C(=O)OC)cc1`, the compound was called inactive.

Consider `C=C(C)C(N)=O`, for which the result was inactive.

Read-out in the next assay: Transforming Growth Factor (TGFA), TGFA (gene 7039)
Nature of the assay: LTEA_HepaRG_TGFA: Life Technologies and Expression Analysis (LTEA) Assay for Transforming Growth Factor (TGFA) using HepaRG (AID 2283532). The settings on record: mRNA level, 48 h; actives raise or lower the signal. A digest of the protocol: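 TGFA transcript quantified by qRT-PCR (Fluidigm arrays) against three housekeeping genes, after 48 hours chemical treatment of HepaRG cells. Top concentration 100 uM with half-log dilutions, 8 points, duplicates, 0.5% DMSO.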
For `CC/C(=C(\c1ccccc1)c1ccc(OCCN(C)C)cc1)c1ccccc1`, the concentration at half-maximal activity (AC50) is 94.2 µM (active) and the outcome was inactive.

With `O=C(c1ccc(OCCN2CCCCC2)cc1)c1c(-c2ccc(O)cc2)sc2cc(O)ccc12`, the AC50 is 75.2 µM (active).

For `CCCCOCCOCCO`, the call was inactive.

For the compound `C#C[C@]1(O)CC[C@H]2[C@@H]3CCc4cc(O)ccc4[C@H]3CC[C@@]21C`, the call was inactive.

For `C[C@]12CC[C@@H]3c4ccc(O)cc4CC[C@H]3[C@@H]1CC[C@@H]2O`, the result was inactive.

For the compound `COC(=O)c1ccc(C(=O)OC)cc1`, the outcome was inactive.

For the compound `C=C(C)C(N)=O`, the compound was classed as inactive.

Read-out in a further assay: Transforming Growth Factor (TGFB1), TGFB1 (gene 7040)
Nature of the assay: LTEA_HepaRG_TGFB1: Life Technologies and Expression Analysis (LTEA) Assay for Transforming Growth Factor (TGFB1) Transporter using HepaRG (AID 2283533). The settings on record: mRNA level, 48 h; actives raise or lower the signal. The essentials:
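TGFB1 transcript measured by qRT-PCR with normalisation to three housekeeping genes (ACTB, GAPDH, POLR2A); human HepaRG line treated in duplicate for 48 hr with an 8-point series topping at 100 uM, 0.5% DMSO vehicle, bidirectionally fitted.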
With `CC/C(=C(\c1ccccc1)c1ccc(OCCN(C)C)cc1)c1ccccc1`, the half-maximal activity concentration (AC50) was 73.5 µM (active) and the outcome was inactive.

Turning to `O=C(c1ccc(OCCN2CCCCC2)cc1)c1c(-c2ccc(O)cc2)sc2cc(O)ccc12`, the outcome was inactive.

Consider `CCCCOCCOCCO`, for which the outcome was inactive.

`C#C[C@]1(O)CC[C@H]2[C@@H]3CCc4cc(O)ccc4[C@H]3CC[C@@]21C`: the call was inactive.

In the case of `C[C@]12CC[C@@H]3c4ccc(O)cc4CC[C@H]3[C@@H]1CC[C@@H]2O`, the compound was classed as inactive.

On to `COC(=O)c1ccc(C(=O)OC)cc1`, for which the compound was classed as inactive.

As for `C=C(C)C(N)=O`, the outcome was inactive.
